# Results taken from the supplement of paper PMC10498489.
# Among all 2,300 compounds or so, about 330 (14%) showed activity.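 The calls were made as follows: active = median modified Z-score above 1.96; inactive = 1.96 or below.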 Not all results are given here.
# System: HepG2 Srxn1-GFP reporter cells (+30 nM CDDO-Me)
# Assay: Srxn1-GFP intensity median modified Z-score relative to plate median; higher = stronger NRF2 / oxidative stress reporter activation, active = hit call of the paper
# Details: 10 µM; exposure time: 24h
# Method in brief: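 HepG2 Srxn1-GFP BAC reporter cells were seeded at 20,000 per well in 96-well plates and co-exposed for 24 h to compound at 10 μM and an NRF2 activator at 30 nM, with DMSO at ≤0.1%, in three replicate plates. Cells were fixed with formaldehyde, stained with Hoechst and imaged by confocal microscopy, and cytoplasmic GFP was measured per cell, with images holding under 100 cells discarded. The reported value is the median over replicates of each plate's modified Z-score of GFP intensity. For this score, scaling used 1.4826 × median absolute deviation.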
row,SMILES,Srxn1-GFP intensity median modified Z-score
1,Cc1cc[nH]c(=NS(=O)(=O)c2ccc(N)cc2)n1 [euspeclibcmpd275],-0.506 (inactive)
2,Nc1ccc(S(=O)(=O)N=c2cc[nH]n2-c2ccccc2)cc1 [euspeclibcmpd1061],0.53 (inactive)
3,C[C@H]1[C@H](C)CC[C@]2(C(=O)O)CC[C@]3(C)C(=CCC4[C@@]5(C)C[C@@H](O)[C@H](O)[C@@](C)(CO)C5[C@H](O)C[C@]43C)[C@H]12 (stereo partly drawn) [euspeclibcmpd1692],-0.252 (inactive)
4,COc1cc(C=CC(=O)CC(=O)C=Cc2ccc(O)c(OC)c2)ccc1O [euspeclibcmpd1307],23.5 (active)
5,CCOC(=O)C(CCc1ccccc1)NC(C)C(=O)N1C(C(=O)O)C[C@@H]2CCC[C@@H]21 (some centres undefined) [euspeclibcmpd722],-0.468 (inactive)
6,CC1C/C=C/C=C/C=C/C=C/C(O[C@@H]2O[C@H](C)[C@@H](O)[C@H](N)[C@@H]2O)CC2OC(O)(CC(O)CC3OC3/C=C/C(=O)O1)CC(O)C2C(=O)O (some centres undefined) [euspeclibcmpd858],-0.525 (inactive)
7,O=c1n(CCCN2CCN(c3cccc(Cl)c3)CC2)nc2ccccn12 [euspeclibcmpd533],0 (inactive)
8,N=c1[nH]cnc2c1ncn2C1C[C@H](O)[C@@H](CO)O1 (some centres undefined) [euspeclibcmpd2091],-0.0836 (inactive)
9,c1ccc2c(Cc3c[nH]c4ccccc34)c[nH]c2c1 [euspeclibcmpd2024],18.3 (active)
10,Cc1cc(CC(C)CC(C)(C)C)n(O)c(=O)c1 (centres undefined) [euspeclibcmpd627],0.455 (inactive)
11,Cc1ccc2c(c1)CC[C@H]1CC(=O)CC[C@]21C [euspeclibcmpd2206],0.163 (inactive)
12,COC(=O)C1=C(C)N=C(C)C(C(=O)OCC(C)C)C1c1ccccc1[N+](=O)[O-] (centres undefined) [euspeclibcmpd766],10.8 (active)
13,CC(O)=NO [euspeclibcmpd970],-0.0555 (inactive)
14,COc1cc(OC)c2c(=O)cc(-c3ccccc3)oc2c1 [euspeclibcmpd1677],0.503 (inactive)
15,NC(=O)NC(CCC(=O)O)C(=O)O (centres undefined) [euspeclibcmpd1209],0.184 (inactive)
16,Cc1ccccc1-n1cnnc1SCC(=O)c1ccc2c(c1)OCCO2,1.22 (inactive)
17,O=C(C=Cc1ccc(O)cc1)c1ccc(O)cc1O [euspeclibcmpd1984],13.1 (active)
18,CC(C)CCCC(C)[C@H]1CCC2C3CC=C4C[C@@H](OC(=O)c5ccccc5)CC[C@]4(C)C3CC[C@@]21C (stereo partly drawn) [euspeclibcmpd2185],-0.487 (inactive)
19,COc1cccc(OC)c1C(=O)NC1C(=O)N2C1SC(C)(C)C2C(=O)O (centres undefined) [euspeclibcmpd2201],0.364 (inactive)
20,N=C(N)NCCCC(N)C(=O)O (centres undefined) [euspeclibcmpd695],-0.363 (inactive)
21,O=C(OCC(=O)N1CCCC1)c1sc2cc(Cl)cc(Cl)c2c1Cl,0.374 (inactive)
22,NC(=O)COC(=O)c1ccccc1Nc1cccc(C(F)(F)F)c1,1.26 (inactive)
23,COc1ccc(-c2cc(C(F)F)nn2-c2ccc(S(N)(=O)=O)cc2)cc1F [euspeclibcmpd724],0.694 (inactive)

row,SMILES,Srxn1-GFP intensity median modified Z-score
1,CC(=O)O[C@H]1CC[C@@]2(C)C(CC[C@]3(C)C2CC=C2C4CC(C)(C)CC[C@]4(C)CC[C@]23C)C1(C)C (some centres undefined) [euspeclibcmpd1641],-0.192 (inactive)
2,CC(C)CCOc1ccc2[nH]c(-c3cc(NCCc4cn5c(n4)SCC5)ccn3)cc2c1,0.892 (inactive)
3,CCCCOc1ccc(OCCCN2CCOCC2)cc1 [euspeclibcmpd396],2.42 (active)
4,Oc1ccc2c(c1)OC[C@]1(O)C=c3cc(O)c(O)cc3=C21 [euspeclibcmpd1461],-0.856 (inactive)
5,O=C1CC(=O)c2ccccc2C1=O [euspeclibcmpd1562],9.54 (active)
6,COc1ccc(-c2ccc3cc(C(=O)O)ccc3c2)cc1C12CC3CC(CC(C3)C1)C2 [euspeclibcmpd491],3.08 (active)
7,CCCCCC1C(=O)CCC1CC(=O)OC (stereo not drawn) [euspeclibcmpd1637],-0.322 (inactive)
8,N=C(N)c1ccc(OCCCCCOc2ccc(C(=N)N)cc2)cc1 [euspeclibcmpd1040],12.5 (active)
9,C=C1C(=O)O[C@@H]2C[C@@]3(C)CCC[C@H](C)C3=C[C@H]12 [euspeclibcmpd1482],10.2 (active)
10,COc1cc([C@H]2Oc3cc(C4Oc5cc(O)cc(O)c5C(=O)C4O)ccc3O[C@@H]2CO)ccc1O (some centres undefined) [euspeclibcmpd2298],-0.00238 (inactive)
11,O=C(OCc1cc([N+](=O)[O-])cc2c1OCOC2)C12CC3CC(CC(Br)(C3)C1)C2,1.38 (inactive)
12,CN=C(C[N+](=O)[O-])NCCSCc1csc(CN(C)C)n1 [euspeclibcmpd900],-0.00145 (inactive)
13,OC[C@@H](O)[C@@H](O[C@@H]1O[C@H](CO)[C@@H](O)[C@H](O)[C@H]1O)[C@H](O)[C@@H](O)CO [euspeclibcmpd2177],-0.452 (inactive)
14,COC(=O)c1c(OC)cc2c(c1C)Oc1c(Cl)c(O)c(Cl)c(C)c1C(=O)O2 [euspeclibcmpd1672],0.324 (inactive)
15,COc1ccc(C2COc3c(ccc(O)c3OC)C2)c(OC)c1O (centres undefined) [euspeclibcmpd1831],1.65 (inactive)
16,CN1CCC(=C2c3ccccc3CCc3sccc32)CC1 [euspeclibcmpd488],0.0303 (inactive)
17,C[n+]1cccc(C(=O)O)c1 [euspeclibcmpd1706],-0.33 (inactive)
18,CC=C(c1ccc(O)cc1)C(CC)c1ccc(O)cc1 (stereo not drawn) [euspeclibcmpd93],0.179 (inactive)
19,N[C@@H](CC(=O)N1CCn2c(nnc2C(F)(F)F)C1)Cc1cc(F)c(F)cc1F [euspeclibcmpd2166],12.2 (active)
20,COc1c(-c2ccccc2)oc2cc(O)cc(O)c2c1=O [euspeclibcmpd2295],-0.0938 (inactive)
21,CN1CCC(=C2c3ccccc3Sc3ccccc32)CC1 [euspeclibcmpd1250],0.25 (inactive)
22,CC(=O)COc1ccc2c(C)cc(=O)oc2c1,1.43 (inactive)
23,NS(=O)(=O)c1cc2c(cc1Cl)N=C(CSCc1ccccc1)NS2(=O)=O [euspeclibcmpd35],-0.327 (inactive)

row,SMILES,Srxn1-GFP intensity median modified Z-score
1,CC(C)(CO)C(=O)C(O)NCCCO (centres undefined) [euspeclibcmpd2316],-0.0436 (inactive)
2,Cc1cc(C)[nH]c(=NS(=O)(=O)c2ccc(N)cc2)n1 [euspeclibcmpd276],-0.664 (inactive)
3,CO[C@H]1CC(O[C@@H]2/C(C)=C/C[C@@H]3C[C@@H](C[C@]4(CC[C@H](C)[C@@H](C5CCCCC5)O4)O3)OC(=O)C3=CC(C)C(=NO)C4OC/C(=C\C=C\[C@@H]2C)[C@@]34O)O[C@@H](C)C1O (some centres undefined) [euspeclibcmpd601],8.72 (active)
4,CC(=O)N1CCN(c2ccc(OCC3CO[C@](Cn4ccnc4)(c4ccc(Cl)cc4Cl)O3)cc2)CC1 (some centres undefined) [euspeclibcmpd169],0.674 (inactive)
5,CC(C)=CCc1c2c(c3occ(-c4ccc(O)cc4)c(=O)c3c1O)C=CC(C)(C)O2 [euspeclibcmpd1709],1.14 (inactive)
6,Cc1ccc2c(Br)cc(Br)c(OC(=O)c3ccccc3)c2n1 [euspeclibcmpd2181],2.44 (active)
7,CCCC[C@@H](CC)COC(=O)C(C#N)=C(c1ccccc1)c1ccccc1 [euspeclibcmpd936],0.649 (inactive)
8,COc1cc(OC)c2c(=O)c(OC)c(-c3ccccc3)oc2c1 [euspeclibcmpd1625],1.58 (inactive)
9,CCOc1ccc(S(=O)(=O)O)c2cccnc12 [euspeclibcmpd2064],0.0425 (inactive)
10,CC[C@H](/C=C/C(C)C1CCC2C3CC=C4CC(=O)CC[C@]4(C)C3CC[C@]12C)C(C)C (some centres undefined) [euspeclibcmpd1667],-0.11 (inactive)
11,CC(=O)OCC(=O)[C@@]1(O)CCC2C3CC=C4CC(=O)CC[C@]4(C)C3[C@@H](O)C[C@@]21C (some centres undefined) [euspeclibcmpd151],-0.58 (inactive)
12,Cc1cc(-c2ccc(N=Nc3ccc4c(S(=O)(=O)O)cc(S(=O)(=O)O)c(N)c4c3O)c(C)c2)ccc1N=Nc1ccc2c(S(=O)(=O)O)cc(S(=O)(=O)O)c(N)c2c1O [euspeclibcmpd2073],-1.03 (inactive)
13,O=C(NCC(O)=NO)c1ccc(Cl)cc1 [euspeclibcmpd774],0.804 (inactive)
14,CC(C)(CO)C(=O)C(O)NCCCO (centres undefined) [euspeclibcmpd2342],-0.119 (inactive)
15,CC(=O)OCC(=O)[C@@]1(O)CCC2C3CC=C4CC(=O)CC[C@]4(C)[C@@]3(F)[C@@H](O)C[C@@]21C (some centres undefined) [euspeclibcmpd127],-0.373 (inactive)
16,CCCCC/C=C/CCC(=O)N[C@H]1[C@H](Oc2c3cc4cc2Oc2ccc(cc2Cl)[C@@H](O[C@@H]2O[C@H](CO)[C@@H](O)[C@H](O)[C@H]2NC(C)=O)c2[nH]c(O)c(c5ccc(O)c(c5)c5c(OC6O[C@H](CO)[C@@H](O)[C@H](O)[C@@H]6O)cc(O)cc5c(=C(O)O)[nH]c2O)NC(=O)[C@@H]4NC(=O)[C@H]2NC(=O)C(Cc4ccc(c(Cl)c4)O3)NC(=O)[C@H](N)c3ccc(O)c(c3)Oc3cc(O)cc2c3)O[C@H](CO)[C@@H](O)[C@@H]1O (some centres undefined) [euspeclibcmpd852],-0.162 (inactive)
17,NC(C(=O)NC1C(=O)N2C(C(=O)O)=C(Cl)CSC12)c1ccccc1 (centres undefined) [euspeclibcmpd343],-0.608 (inactive)
18,CC(=O)OCC[C@H](C)CCC=C(C)C [euspeclibcmpd1610],1.13 (inactive)
19,C[C@]12C=CC(=O)CC1=CCC1C2[C@@H](O)C[C@@]2(C)C1CC[C@]2(O)C(=O)CO (some centres undefined) [euspeclibcmpd241],-0.692 (inactive)
20,N#CCSc1nnc(-c2ccc(Br)cc2)n1C1CCCCC1,1.88 (inactive)
21,CC(=O)Oc1cccc(C)c1 [euspeclibcmpd1228],-0.455 (inactive)
22,CC(CS)C(=O)N1CCCC1C(=O)O (centres undefined) [euspeclibcmpd337],-0.273 (inactive)
23,CC(O)CN1CCN(CC(=O)O)CCN(CC(=O)O)CCN(CC(=O)O)CC1 (centres undefined) [euspeclibcmpd2179],-0.14 (inactive)
